Test results: PubChem BioAssay AID602357 (National Center for Advancing Translational Sciences (NCATS), 2012)
Results filed as inconclusive are left out. Calls of active or inactive are those of the source. Calls come from the whole dose curve; as a rule, active = well fitted inhibition curve with a large enough effect; inconclusive = small, poorly fitted or top-dose-only effect; inactive = no such curve, though single readings can be large or run the other way.

Target: Luciferin 4-monooxygenase (Photinus pyralis) (UniProt P08659)
Sequence (P08659 whole entry, looked up): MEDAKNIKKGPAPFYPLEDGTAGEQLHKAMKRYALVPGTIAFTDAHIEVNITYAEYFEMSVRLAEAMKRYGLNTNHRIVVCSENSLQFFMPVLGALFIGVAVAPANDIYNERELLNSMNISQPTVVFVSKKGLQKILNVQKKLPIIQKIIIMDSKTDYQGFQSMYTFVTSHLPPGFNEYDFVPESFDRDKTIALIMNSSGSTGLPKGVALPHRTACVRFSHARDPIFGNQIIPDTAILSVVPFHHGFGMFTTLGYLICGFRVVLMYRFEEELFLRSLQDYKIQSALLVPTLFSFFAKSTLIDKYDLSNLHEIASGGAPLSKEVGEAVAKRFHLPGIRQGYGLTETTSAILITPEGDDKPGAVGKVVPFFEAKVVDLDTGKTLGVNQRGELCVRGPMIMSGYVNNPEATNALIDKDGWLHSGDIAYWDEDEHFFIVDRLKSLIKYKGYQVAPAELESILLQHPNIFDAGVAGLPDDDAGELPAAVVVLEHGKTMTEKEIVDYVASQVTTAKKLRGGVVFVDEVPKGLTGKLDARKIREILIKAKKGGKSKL
Assay: FLuc inhibitory activity for the follow-up compounds in a biochemical assay with Km concentrations of substrate
Summary of the method: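 Purified P. pyralis luciferase (10 nM final) in 50 mM Tris acetate pH 7.5, 10 mM Mg acetate, 0.01% Tween-20, 0.05% BSA, with 10 uM D-luciferin and 10 uM ATP. 12-point qHTS titration, ~60 uM to 0.3 nM; luminescence read by CCD imager.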

SMILES | Potency
NC(=O)Cc1ccc2sc(-c3ccccc3)nc2c1 | 5.17 µM (active)
CCOc1c(Cl)cc(C(=O)Nc2ccccc2C(=O)O)cc1Cl | 18.3 µM (active)
O=C(Nc1ccccc1C(=O)O)c1cc(S(=O)(=O)NCc2ccccc2)ccc1Cl | inactive
CN=c1scc(-c2ccccc2F)n1/N=C/c1ccc[nH]1 | 0.0461 µM (active)
O=C(Nc1ccc(-c2nc3ccccc3s2)cc1)C1=COCCO1 | 0.0919 µM (active)
CC(C)CC(=O)Nc1cccc(C(=O)Nc2ccccc2C(=O)O)c1 | 18.3 µM (active)
COc1ccc2nc(NC(=O)c3ccc(NS(=O)(=O)c4cccs4)cc3)sc2c1 | 10.3 µM (active)
COc1ccc2nc(NC(=O)c3cccs3)sc2c1 | 20.6 µM (active)
Cc1ccc2nc(-c3ccc(NC(=O)CN4CCN(C(=O)c5ccco5)CC4)cc3)sc2c1 | 5.8 µM (active)
O=C(Nc1ccccc1C(=O)O)c1cccc(NC(=O)c2ccccc2Cl)c1 | 23.1 µM (active)
COc1ccc2nc(NC(=O)c3ccc([N+](=O)[O-])o3)sc2c1 | 3.66 µM (active)
COc1ccc2nc(NC(=O)c3ccc4ncsc4c3)sc2c1 | 1.63 µM (active)
COc1cccc(OC)c1C(=O)Nc1cccc(C(=O)Nc2cccc(C(=O)O)c2)c1 | 5.8 µM (active)
CCOc1ccc2nc(NC(=O)c3cccnc3)sc2c1 | 2.91 µM (active)
O=C(Nc1ccccc1C(=O)O)c1cccc(S(=O)(=O)N2CCCC2)c1 | 13 µM (active)
Cc1ccc(NS(=O)(=O)c2ccc(Cl)c(C(=O)Nc3cccc(C(=O)O)c3)c2)cc1 | inactive
Cc1cccc(C(=O)Nc2ccccc2C(=O)Nc2ccc(C(=O)O)cc2)c1 | 11.6 µM (active)
